4 molecules from PubChem BioAssay can be followed below.

Activity calls are given as the source filed them. Unless noted, no rule for the calls is given here.

Assay [1] has as its system Wnt5a (protein binding on small-molecule microarray). As to the kind of experiment: Wnt5a binders on small-molecule microarray, primary screen, biophysical, 635/667 nm fluorescence (AID 1142).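 Also: fluorescence read at 667 nm with signal to noise per printed feature.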 As to conditions: 635 nm fluorescence, higher = more signal.
The nature of assay [2]: cell viability in Huh7 cells, primary screen, cytotoxicity control for HCV replication inhibitor project, CellTiter-Glo luminescence, basal, 48 h (AID 1143).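 Also: Huh7 hepatoma cells carrying a hepatitis C replication reporter with no stimulus; test concentration not given here.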 As to conditions: Huh7 HCV replicon, higher = more signal, called active from +8 up or from −8 down.
A short description of assay [3]: P. aeruginosa biofilm formation inhibitors, primary screen, PAO1 strain, BacTiter-Glo luminescence, LB-PBS (AID 1144). As to conditions: 12 h, higher = more signal.
A short description of assay [4]: CREB reporter modulators without forskolin, primary screen, cell-based, PC12, CRE-LacZ reporter, unstimulated (AID 1145). As to conditions: no forskolin, luminescence, 4.5 h, higher = more signal, called active from +8 up or from −8 down.
Assay [5] in a line: CREB reporter modulators under forskolin, primary screen, cell-based, PC12, CRE-LacZ reporter, forskolin-stimulated (AID 1146).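 Also: PC12 cells with 6xCRE LacZ reporter stimulated by forskolin 10 µM; beta-galactosidase reporter signal reflecting CREB driven transcription.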 As to conditions: luminescence, 4.5 h, higher = more signal, called active from +8 up or from −8 down.
In assay [6] the target is Streptavidin (Streptomyces avidinii) (UniProt P22629). Kind of assay: streptavidin binders on small-molecule microarray, primary screen, artefact control for SMM compound annotation, biophysical, 635/667 nm fluorescence (AID 1147).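 Also: signal reflects streptavidin binding to arrayed compounds as a control protein.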 As to conditions: streptavidin binding, higher = more signal.
Sequence of Streptavidin (Streptomyces avidinii) (P22629 whole entry, looked up): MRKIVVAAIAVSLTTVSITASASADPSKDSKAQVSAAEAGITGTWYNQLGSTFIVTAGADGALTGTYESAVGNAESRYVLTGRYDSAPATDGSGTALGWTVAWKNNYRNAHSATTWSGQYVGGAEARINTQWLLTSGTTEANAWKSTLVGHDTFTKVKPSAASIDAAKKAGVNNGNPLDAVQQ
Assay [7] is described as follows: small-molecule binders of probe aInhba, primary screen, biochemical, small-molecule microarray, 635/667 nm fluorescence (AID 1148).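 Also: score merges 667nm spot fluorescence with signal-to-noise for antibody binding to printed compounds.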 As to conditions: higher = more signal.
For assay [8], the target named is Torsin-1A (Homo sapiens) (UniProt O14656). Kind of assay: torsin A binders from cell lysate, primary screen, small-molecule microarray, wild-type, 635/667 nm (AID 1149). As to conditions: COS7 hTOR1A-WT lysate, 635 nm fluorescence, higher = more signal.
Sequence of Torsin-1A (Homo sapiens) (O14656 whole entry, looked up): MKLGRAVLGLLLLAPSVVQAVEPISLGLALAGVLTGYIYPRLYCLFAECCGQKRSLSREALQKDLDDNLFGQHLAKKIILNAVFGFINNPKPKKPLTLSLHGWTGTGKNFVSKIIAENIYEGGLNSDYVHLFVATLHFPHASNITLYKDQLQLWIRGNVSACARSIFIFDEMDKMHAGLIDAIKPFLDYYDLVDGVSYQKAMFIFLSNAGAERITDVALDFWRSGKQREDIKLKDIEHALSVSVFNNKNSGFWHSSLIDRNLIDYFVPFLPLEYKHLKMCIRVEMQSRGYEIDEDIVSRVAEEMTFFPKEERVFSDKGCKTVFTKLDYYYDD
The target is the same in assay [9]. Kind of assay: small-molecule binders of mutant TOR1A in lysate, primary screen, cell lysate, small-molecule microarray, COS7 lysate, 635/667 nm fluorescence (AID 1150).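 Also: score pools 667 nm emission and signal to noise measuring lysate protein binding.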 As to conditions: COS7 hTOR1A mutant lysate, 635 nm fluorescence, higher = more signal.
Assay [10] relates to Sonic hedgehog protein (Shh). As to the kind of experiment: small-molecule binders of Shh protein, primary screen, biochemical, small-molecule microarray, 635/667 nm fluorescence (AID 1151).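 Also: Shh protein binding to compounds spotted on small-molecule microarray slides; score combines spot fluorescence intensity with signal-to-noise across triplicate slides.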 As to conditions: small-molecule microarray binding, 635 nm fluorescence; higher = more signal.
The nature of assay [11]: E. coli DRC41 culture turbidity changes, primary screen, E. coli filamentation inducer project, strain DRC41, OD650, 48 h (AID 1152).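 Also: E. coli MC1000 strain DRC41 lacking acrAB efflux pump and sulA.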 As to conditions: E. coli DRC41 (acrAB sulA), higher = more signal, called active from +8 up or from −8 down.
Assay [12] is described as follows: small-molecule binders of probe aLefty1, primary screen, biochemical, small-molecule microarray, 635/667 nm fluorescence (AID 1153).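 Also: score merges spot fluorescence with signal-to-noise ratio from the scanned slide images.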 As to conditions: higher = more signal.
A short description of assay [13]: PSAC antagonists in infected red cells, primary screen, cell-based, P. falciparum Indochina, OD700, 1 h (AID 1154). As to conditions: P. falciparum Indochina infected RBC osmotic lysis, higher = more signal, called active from +8 up or from −8 down.
Assay [14] can be described thus: PSAC antagonists in infected red cells, primary screen, cell-based, P. falciparum Indochina, OD700, 2 h (AID 1155).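 Also: lysis reports solute entry through the parasite surface anion channel PSAC; channel blockers reduce lysis of infected cells.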 As to conditions: P. falciparum Indochina infected erythrocytes, osmotic lysis OD700; higher = more signal, called active from +8 up or from −8 down.
Assay [15] can be described thus: osmotic lysis modulators in infected erythrocytes, primary screen, PSAC antagonist project, cell-based, P. falciparum Indochina, OD700, 3 h (AID 1156). As to conditions: higher = more signal, called active from +8 up or from −8 down.
A short description of assay [16]: PSAC antagonists in infected red cells, primary screen, cell-based, P. falciparum Indochina, OD700, 18 h (AID 1157). As to conditions: P. falciparum Indochina infected erythrocytes, osmotic lysis OD700, 18 h; higher = more signal, called active from +8 up or from −8 down.
A short description of assay [17]: modulators of S6 phosphorylation in cells, primary screen, cell-based, A549, cytoblot, luminescence, serum-stimulated (AID 1158).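 Also: serum-stimulated A549 lung adenocarcinoma cells; signal is phosphorylated S6 detected by cytoblot immunostaining with HRP secondary.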 As to conditions: A549 phospho-S6 cytoblot, 5 h, higher = more signal.
Assay [18] has as its target NADPH oxidase 2 (Homo sapiens) (UniProt P04839). As to the kind of experiment: NOX2-dependent H2O2 signal modulators, primary screen, NOX inhibitor project, cell-based, HEK293-NOX2, PMA-stimulated, Amplex Red fluorescence (AID 1159). Also: test concentration not given here. As to conditions: 45 min, higher = more signal, called active from +8 up or from −8 down.
Assay [19] concerns the target NADPH oxidase 4 (Homo sapiens) (UniProt Q9NPH5). As to the kind of experiment: NOX4-dependent H2O2 signal modulators, primary screen, NOX inhibitor project, cell-based, HEK293-NOX4, tetracycline-induced, Amplex Red fluorescence (AID 1160). As to conditions: 45 min, higher = more signal, called active from +8 up or from −8 down.
For assay [20], the target named is NADPH oxidase 5 (Homo sapiens) (UniProt Q96PH1). Kind of assay: NOX5-dependent H2O2 signal modulators, primary screen, NOX inhibitor project, cell-based, HEK293-NOX5, Amplex Red fluorescence (AID 1161). As to conditions: HEK293-NOX5, ionomycin, 45 min, higher = more signal.
Sequence of NADPH oxidase 5 (Homo sapiens) (Q96PH1 whole entry, looked up): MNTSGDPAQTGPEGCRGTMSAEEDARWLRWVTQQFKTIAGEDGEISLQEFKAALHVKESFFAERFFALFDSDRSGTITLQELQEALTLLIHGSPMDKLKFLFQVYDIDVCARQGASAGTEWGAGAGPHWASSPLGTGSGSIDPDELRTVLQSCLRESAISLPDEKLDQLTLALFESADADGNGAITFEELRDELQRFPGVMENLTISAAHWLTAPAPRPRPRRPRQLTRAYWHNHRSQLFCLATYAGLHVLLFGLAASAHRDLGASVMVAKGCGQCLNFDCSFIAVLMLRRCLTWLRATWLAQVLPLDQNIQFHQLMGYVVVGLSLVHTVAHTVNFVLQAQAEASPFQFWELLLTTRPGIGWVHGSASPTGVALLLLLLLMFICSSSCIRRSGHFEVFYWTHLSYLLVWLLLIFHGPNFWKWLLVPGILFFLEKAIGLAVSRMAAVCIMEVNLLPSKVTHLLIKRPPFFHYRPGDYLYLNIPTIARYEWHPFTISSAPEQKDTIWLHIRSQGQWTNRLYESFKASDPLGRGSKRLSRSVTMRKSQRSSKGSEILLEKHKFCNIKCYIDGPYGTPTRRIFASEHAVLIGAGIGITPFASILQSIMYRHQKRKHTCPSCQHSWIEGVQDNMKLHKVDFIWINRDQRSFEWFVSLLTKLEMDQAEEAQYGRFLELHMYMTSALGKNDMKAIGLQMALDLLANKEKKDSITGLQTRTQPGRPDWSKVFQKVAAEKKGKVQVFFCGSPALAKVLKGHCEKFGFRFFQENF

Sequence of NADPH oxidase 4 (Homo sapiens) (Q9NPH5 whole entry, looked up): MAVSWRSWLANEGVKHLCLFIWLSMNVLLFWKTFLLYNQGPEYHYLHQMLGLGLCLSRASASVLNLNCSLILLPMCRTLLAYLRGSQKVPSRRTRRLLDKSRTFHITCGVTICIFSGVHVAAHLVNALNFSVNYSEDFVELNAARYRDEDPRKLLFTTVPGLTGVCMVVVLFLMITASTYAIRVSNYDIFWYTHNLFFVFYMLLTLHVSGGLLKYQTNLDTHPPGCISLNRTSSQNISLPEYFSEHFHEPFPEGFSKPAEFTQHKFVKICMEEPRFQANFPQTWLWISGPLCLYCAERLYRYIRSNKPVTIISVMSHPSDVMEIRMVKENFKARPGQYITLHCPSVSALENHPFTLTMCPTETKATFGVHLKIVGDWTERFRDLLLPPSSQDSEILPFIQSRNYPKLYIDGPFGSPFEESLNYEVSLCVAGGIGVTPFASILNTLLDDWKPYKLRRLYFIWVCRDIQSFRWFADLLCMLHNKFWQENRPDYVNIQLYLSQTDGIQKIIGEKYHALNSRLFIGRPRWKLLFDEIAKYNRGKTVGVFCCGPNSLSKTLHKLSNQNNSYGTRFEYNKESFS
Sequence of NADPH oxidase 2 (Homo sapiens) (P04839 whole entry, looked up): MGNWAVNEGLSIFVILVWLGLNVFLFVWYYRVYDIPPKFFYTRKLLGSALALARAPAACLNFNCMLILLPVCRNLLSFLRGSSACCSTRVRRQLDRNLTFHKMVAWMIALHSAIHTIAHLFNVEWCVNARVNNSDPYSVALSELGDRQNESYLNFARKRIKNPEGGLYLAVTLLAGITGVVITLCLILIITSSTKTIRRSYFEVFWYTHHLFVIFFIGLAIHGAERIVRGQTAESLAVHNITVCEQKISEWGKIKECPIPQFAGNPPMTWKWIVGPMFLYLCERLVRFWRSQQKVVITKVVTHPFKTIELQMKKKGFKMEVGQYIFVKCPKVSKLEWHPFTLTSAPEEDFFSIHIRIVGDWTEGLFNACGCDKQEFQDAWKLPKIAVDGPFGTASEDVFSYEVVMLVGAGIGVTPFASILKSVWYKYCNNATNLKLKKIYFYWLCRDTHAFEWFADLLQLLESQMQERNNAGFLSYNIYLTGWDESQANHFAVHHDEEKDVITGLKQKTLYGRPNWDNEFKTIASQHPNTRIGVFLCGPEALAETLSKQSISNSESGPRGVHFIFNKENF

As to `O=C1N(CCS(=O)(=O)c2ccccc2)c2ccccc2[C@@H]2OC(c3ccc(OCCCO)cc3)=N[C@]12Cc1ccccc1`, the composite z-score in assay [1] is -0.0372; in assay [6], 0.14; in assay [7], 0.0091; in assay [8], 0.422; in assay [9], 0.208; in [10], 1.95. Also, the composite z-score in assay [12] is -0.081. The z-score in assay [2] was -3.61 (inactive); in [3], -0.157 (inactive); in assay [4] it was 1.26 (inactive); in [5] it was -1.77 (inactive); in [11] it was 0.0442 (inactive); in [13], 30.9 (active). Further, the z-score is 24.6 (active) in assay [14]; 2.85 (inactive) in assay [15]; 6.38 (inactive) in assay [16]; 2.01 in assay [17]; -2.55 (inactive) in [18]; 0.645 (inactive) in assay [19]. In assay [20], this molecule displayed a z-score of -1.18.

For `COc1cc2c(cc1OC)CN(C(=O)[C@H]1[C@@H]3C(=O)O[C@@H](c4ccccc4)[C@@H](c4ccccc4)N3[C@@H](c3ccccc3OCCO)[C@]13C(=O)Nc1ccc(C#CCCO)cc13)CC2`, the composite z-score in [1] was 0.703; in [6], 0.225; in assay [7] it was -0.0567; in assay [8] it was -0.0954; in [9], 0.142; in assay [10] it was 1.75. The molecule further registered a composite z-score in [12] of 0.112. The z-score in [2] is -0.964 (inactive); in assay [3], 0.677 (inactive); in assay [4], 0.712 (inactive); in assay [5], 1.64 (inactive); in [11], -0.667 (inactive); in assay [13], 3.11 (inactive). Besides, the z-score is 1.89 (inactive) in assay [14]; 1.89 (inactive) in [15]; 0.835 (inactive) in assay [16]; -0.482 in assay [17]; 1.44 (inactive) in [18]; 1.26 (inactive) in assay [19]. In assay [20], this molecule registered a z-score of 0.819.

Regarding `Cc1ccc(C2C3C(=O)CC4C(=O)N(c5ccccc5)C(=O)C4C3CN2S(=O)(=O)c2ccc(C)cc2)cc1` (stereo not given), the composite z-score in [1] is 0.731; in assay [6] it was 0.525; in assay [7], 0.255; in assay [8], 0.0484; in assay [9], 0.392; in assay [10], 0.205. The composite z-score in assay [12] turned out to be 0.476. The z-score in assay [2] is -0.966 (inactive); in [3], 0.538 (inactive); in [4], -0.826 (inactive); in assay [5], -0.743 (inactive); in assay [11] it was -0.339 (inactive); in assay [13], 1.7 (inactive). Moreover, the z-score in assay [14] is 0.714 (inactive); in assay [15] it was 1.72 (inactive); in assay [16], 0.438 (inactive); in [17], -0.69; in assay [18], 1.28 (inactive); in assay [19], 0.793 (inactive). This molecule also registered a z-score in assay [20] of -0.9.

On to `C#CCN1[C@H](/C=C/C2CC2)[C@H](Cc2ccccc2)OC(=O)[C@@H]1Cc1ccccc1`, for which the composite z-score was -0.18 in assay [1]; -0.929 in assay [6]; -0.0675 in [7]; 0.349 in assay [8]; 0.429 in assay [9]; 1.12 in assay [10]. Besides, in assay [12], the composite z-score is -0.306. Moreover, the z-score in [2] is -3.28 (inactive); in assay [3] it was 0.854 (inactive); in [4] it was 1.04 (inactive); in assay [5], 1.29 (inactive); in assay [11], -0.625 (inactive); in [13], 0.128 (inactive). Besides, the z-score in assay [14] was 0.224 (inactive); in assay [15], -0.491 (inactive); in [16] it was -0.16 (inactive); in [17] it was 0.0807; in assay [18], -0.263 (inactive); in [19], -0.367 (inactive). The molecule further had a z-score in [20] of -1.98.
